From PubChem BioAssay
KCNQ2 pot = enhances the rat KCNQ2 potassium channel. AID 2239. 0.54% of 310,000 active. B-score at 10 µM. O88943. CHO-K1 KCNQ2, FluxOR thallium flux fluorescence; hits give high values;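 active = fluorescence ratio B-score at least 3 SD of library B-scores, with initial fluorescence B-score within 3 of them, cut at about 5.3 in these data; same plate scores as AID 2156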;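 also: B-score of peak minus minimum over baseline fluorescence ratio after K+ and Tl+ stimulus; positive B-score means potentiation of KCNQ2 with more thallium influx and brighter signal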
KCNQ2 inh = KCNQ2 (rat) channel inhibition. B-score at 10 µM. O88943. CHO-K1 KCNQ2, FluxOR thallium flux, 20 min; hits give low values. 1.1% of 310,000 active;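 active = fluorescence ratio B-score at most minus 3 library SDs, with starting brightness B-score within 2 library SDs, cut at about -5.5 in these data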
Kir21 conf inh = confirmation of mouse Kir2.1 potassium channel inhibitors | shares compounds with KCNQ2 pot | Kir2.1-expressing cells, FluxOR thallium flux fluorescence; hits give low values | Tl flux remaining, % of negative control (hits give low values), % at 10 µM | 41% of 2,300 active | AID 2032;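 active = Primary-screen hit whose thallium flux fell at least 3 control SD below untreated wells in both duplicates, with normal baseline fluorescence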
Target sequence (P35561 whole entry, looked up): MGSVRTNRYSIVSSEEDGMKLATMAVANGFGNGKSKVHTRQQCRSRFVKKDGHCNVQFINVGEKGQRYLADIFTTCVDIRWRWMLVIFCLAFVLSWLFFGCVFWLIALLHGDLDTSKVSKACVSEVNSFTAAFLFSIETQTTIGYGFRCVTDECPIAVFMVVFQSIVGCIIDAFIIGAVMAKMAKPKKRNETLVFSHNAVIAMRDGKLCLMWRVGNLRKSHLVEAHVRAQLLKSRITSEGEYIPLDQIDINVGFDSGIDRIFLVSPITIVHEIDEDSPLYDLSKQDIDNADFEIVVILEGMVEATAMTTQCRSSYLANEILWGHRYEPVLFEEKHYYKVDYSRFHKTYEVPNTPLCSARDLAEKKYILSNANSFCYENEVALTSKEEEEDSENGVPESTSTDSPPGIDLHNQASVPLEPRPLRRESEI
HEK293 ctr = alters thallium flux in parental HEK293 cells, Kir2.1 counter-screen; 19% of 2,300 active; FluxOR signal as % of negative control (100 = no effect), % at 10 µM; FluxOR thallium flux fluorescence; 0% = unstimulated blank wells; shares compounds with KCNQ2 pot;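 active = dye signal at least 3 control SD above or below untreated wells in both duplicates, raw fluorescence within 3, either direction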;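 also: percent is based on the flux ratio of peak minus minimum fluorescence over baseline F0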
CHO-K1 Tl ctr = counter-screen for KCNQ2 potentiators: effect in parental CHO-K1 cells; shares compounds with KCNQ2 pot; FluxOR thallium flux fluorescence; zero = vehicle mean+3SD, 100% = vehicle-minus-blank window; activity increase over 3SD of controls, % at 10 µM; 43% of 1,200 active;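 active = signal rise of at least 3 SD above the untreated control mean, in both duplicate wells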;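 also: counter screen of KCNQ2 potentiator hits so any rise reflects channel-independent effects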
KCNQ1 pot spec = human KCNQ1 counter-target activity of KCNQ2 potentiators; shares compounds with KCNQ2 pot; CHO KCNQ1 stable, FluxOR thallium flux fluorescence; beyond 3SD, as % of vehicle-control signal; activation over 3SD threshold, % at 10 µM; 28% of 1,200 active; AID 2283;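 active = fluorescence ratio rise of at least 3 SD of vehicle wells above their mean, in both replicate wells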
KCNQ2 pot confirm = confirmation of rat KCNQ2 potassium channel potentiators. potentiation, less the hit threshold, % at 10 µM. CHO-KCNQ2 cells, FluxOR thallium flux fluorescence. shares compounds with KCNQ2 pot. 68% of 1,200 active;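 active = fluorescence ratio rising 3 SD or more over the vehicle control mean in both replicates, plus primary screen hit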;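 also: peak minus minimum thallium fluorescence divided by baseline after K/Tl stimulus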
Kir21 spec = mouse Kir2.1 off-target activity of KCNQ2 potentiators; AID 2345; 2% of 1,200 active; shares compounds with KCNQ2 pot; HEK293 Kir2.1, FluxOR thallium flux fluorescence; activity over 3SD threshold, % at 10 µM;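 active = fluorescence ratio rise of at least 3 SD above the vehicle-control mean, seen in both replicates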
KCNQ2 W236L pot = KCNQ2 potentiators acting on retigabine-insensitive rat KCNQ2 W236L mutant; shares compounds with KCNQ2 pot; CHO KCNQ2-W236L, automated patch clamp current; current increase over 3SD of negative controls (%), hits give high values, % at 25 µM; 10% of 940 active; AID 2558;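 active = current increase at least 3 SD of the untreated controls above them in both duplicate recordings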
Large screens that a line does not name were inactive (follow-up assays come after a bar, where shown). In the library only some 1.6% were active in any assay of this set; here they are far more common.

CC(NC(=O)C1CCC1)c1ccc(Br)cc1 (stereo unspecified)	none
O=C(Cn1ccc(C(F)(F)F)n1)N/N=C/c1ccc(N2CCOCC2)cc1	none
Cc1cc(Br)ccc1OCCNCc1ccccc1	none (no result: KCNQ2 pot) | Kir21 conf inh 25% | HEK293 ctr inactive
O=C(COc1ccc2c3c(c(=O)oc2c1)CCCC3)NCc1ccccn1	none (no result: KCNQ2 pot)
COc1ccc(S(=O)CC(=O)Nc2ccc(Cl)cc2Cl)cc1 (stereo unspecified)	none (no result: KCNQ2 pot)
O=C(COC(=O)c1cccc(S(=O)(=O)Nc2ccc(F)cc2)c1)NCCN1C(=O)CSC1=O	none
CCCCC(Nc1ncnc2ccccc12)C(=O)O (stereo unspecified)	KCNQ2 pot 7.71 | Kir21 conf inh inactive | HEK293 ctr inactive | CHO-K1 Tl ctr inactive | KCNQ1 pot spec inactive | KCNQ2 pot confirm inactive | Kir21 spec inactive
CC(C)(C)NC(=O)CN1CCN(C(=O)CCl)CC1	none
COc1ccccc1Nc1nc(N)nc(CN2CCN(c3ccccc3F)CC2)n1	none
N#CC1=C(SCc2ccccc2)NC(=O)CC1c1ccccc1 (stereo unspecified)	none (no result: KCNQ2 pot) | Kir21 conf inh 41.0% | HEK293 ctr inactive
OCCNCc1ccc(OCc2ccc(Cl)cc2Cl)cc1	none (no result: KCNQ2 pot) | Kir21 conf inh 31.0% | HEK293 ctr inactive
CNCCC1Sc2ccccc2Oc2ccccc21 (stereo unspecified)	none | Kir21 conf inh 42.0% | HEK293 ctr inactive
Cc1ccc2c(c1)/C(=C/c1ccc(F)cc1)C(=O)N2	none
COc1cc(NC(=O)CN2CCN(c3ccccn3)CC2)cc(OC)c1OC	none (no result: KCNQ2 pot)
COc1ccc(N(CC(=O)NCC2CCCO2)S(=O)(=O)c2ccccc2)cc1OC (stereo unspecified)	none (no result: KCNQ2 pot)
CCOC(=O)c1csc(N/N=C2\CCCc3ccccc32)n1	KCNQ2 pot 5.5 | Kir21 conf inh inactive | HEK293 ctr inactive | CHO-K1 Tl ctr 22 | KCNQ1 pot spec inactive | KCNQ2 pot confirm inactive | Kir21 spec inactive | KCNQ2 W236L pot inactive
Nc1c(Cl)cc(-c2csc(N3CCCC3c3nc4cc(Cl)c(N5CCCCC5)cc4n3CCCO)n2)cc1Cl (stereo unspecified)	KCNQ2 pot 19.6 | Kir21 conf inh inactive | HEK293 ctr inactive | CHO-K1 Tl ctr inactive | KCNQ1 pot spec inactive | KCNQ2 pot confirm 37.7 | Kir21 spec inactive | KCNQ2 W236L pot inactive
CCOC(=O)c1c(C)[nH]c(C(=O)OCC(=O)NC2CCS(=O)(=O)C2)c1C (stereo unspecified)	none
O=C1C2ON(c3ccccc3)C(c3cccnc3)C2C(=O)N1Cc1ccccc1 (stereo unspecified)	none (no result: KCNQ2 pot)
N#Cc1ccc(CN2CCN(C(=O)CC(NC(=O)c3ccccc3)c3ccccc3)CC2)cc1 (stereo unspecified)	none
CCN(CC)c1nc2c(c(=O)n(C)c(=O)n2C)n1CCCc1ccccc1	none (no result: KCNQ2 pot)
Cc1sc(NC(=O)CN2CCOCC2)c(C(=O)c2ccccc2)c1C	none (no result: KCNQ2 pot)
O=C(CN1CCCCC1)NCC1(c2ccccc2)CCCC1	none
COc1cccc(NC(=O)NCCCCc2ccccc2)c1	none
O=C(CCCCCCCCC(=O)N/N=C/c1ccco1)N/N=C/c1ccco1	none
CC(C)c1ccccc1NC(=O)COC(=O)c1cccnc1	none (no result: KCNQ2 pot)
CCN(c1ccccc1)S(=O)(=O)c1cc([N+](=O)[O-])ccc1N	none | Kir21 conf inh 56% | HEK293 ctr inactive
CN(C)c1ccc(C(=O)Nc2nc3c(s2)CCCC3)cc1	none (no result: KCNQ2 pot)
OC(CNCCc1ccc(C(F)(F)F)cc1)COC(c1ccccc1)c1ccccc1 (stereo unspecified)	none (no result: KCNQ2 pot) | Kir21 conf inh 51% | HEK293 ctr 68%
Cc1ccc(N(CC(=O)NC(C)(C)C)C(=O)CNC(=O)c2cccs2)cc1C	none
Cc1sc2nc(SCC(=O)NCc3ccco3)n(C)c(=O)c2c1C	none (no result: KCNQ2 pot)
O=C(CCC1CCCCC1)NNC(=O)NC12CC3CC(CC(C3)C1)C2	KCNQ2 pot 9.28 | Kir21 conf inh inactive | HEK293 ctr inactive | CHO-K1 Tl ctr inactive | KCNQ1 pot spec inactive | KCNQ2 pot confirm 12.0 | Kir21 spec inactive | KCNQ2 W236L pot inactive
CCN(CC)S(=O)(=O)c1cccc(C(=O)OCC(=O)Nc2ccccc2OC(F)F)c1	none
CCOc1cc(CNC(C)(C)CO)cc(Br)c1OCc1ccc(Cl)cc1Cl	KCNQ2 inh -7.7 | Kir21 conf inh 22% | HEK293 ctr inactive
O=C(CCc1ccccc1)c1ccc2c(c1)OCCCO2	none (no result: KCNQ2 pot)
COc1ccccc1C(C)NCC(=O)Nc1c(F)cccc1F (stereo unspecified)	none
COc1ccc(S(=O)(=O)N2CCN=C2SCc2cccc(C)c2)cc1	none (no result: KCNQ2 pot)
Cc1cc(C)cc(NC(=O)Nc2ccc3c(c2)N(C)C(=O)CS3)c1	none
O=C(Oc1ccc(C(=S)N2CCOCC2)cc1)c1ccccc1[N+](=O)[O-]	none (no result: KCNQ2 pot)
CCCN1CCC(=O)N([C@H](CN=[N+]=[N-])CC(C)C)CC1	none (no result: KCNQ2 pot)
O=C1OCCC1Sc1nc2ccccc2c(=O)n1-c1ccc(F)cc1 (stereo unspecified)	none (no result: KCNQ2 pot)
CCN(c1ccccc1)S(=O)(=O)c1ccc(NC(=O)c2nc(S(C)(=O)=O)ncc2Cl)cc1	KCNQ2 pot 9 | Kir21 conf inh inactive | HEK293 ctr 74% | CHO-K1 Tl ctr inactive | KCNQ1 pot spec inactive | KCNQ2 pot confirm inactive | Kir21 spec inactive | KCNQ2 W236L pot inactive
CCOCCCNC(=O)C(c1ccc(C)cc1)N(Cc1cccs1)C(=O)CNC(C)=O (stereo unspecified)	none
COc1cc2c(cc1OC)CN(c1ccc(C(N)=O)cc1[N+](=O)[O-])CC2	none
CC(NCCC(Cc1ccccc1)c1ccco1)c1ccccc1 (stereo unspecified)	none (no result: KCNQ2 pot) | Kir21 conf inh 39.0% | HEK293 ctr inactive
CC(C)CCN1CCN(Cc2cccc(C(F)(F)F)c2)CC1CCO (stereo unspecified)	none (no result: KCNQ2 pot)
CC(=O)C1=C(C)NC(SCC(=O)c2ccc(C)cc2)=C(C#N)C1c1ccco1 (stereo unspecified)	KCNQ2 pot 11.7 | Kir21 conf inh inactive | HEK293 ctr inactive | CHO-K1 Tl ctr inactive | KCNQ1 pot spec inactive | KCNQ2 pot confirm inactive | Kir21 spec inactive
CCS(=O)(=O)n1nc(-c2ccccc2)nc1NCc1ccco1	none
